Compound activity: PubChem BioAssay, National Center for Advancing Translational Sciences (NCATS)
Shown are actives, neighbours in structure and some others; about 2.4% of the full set was active somewhere.
Cruzain noTriton – qHTS Assay for Promiscuous and Specific Inhibitors of Cruzain (without detergent). purified cruzain, Z-FR-AMC fluorescence, no detergent. AID 1476, 2009. actives 2.3% (n = 200,000). Cruzipain (Trypanosoma cruzi), P25779. Potency, µM, most hits filed as inhibitors; also: nearly all actives have a fitted effect of over 40% in size
Target sequence (P25779 123-467 limits assumed): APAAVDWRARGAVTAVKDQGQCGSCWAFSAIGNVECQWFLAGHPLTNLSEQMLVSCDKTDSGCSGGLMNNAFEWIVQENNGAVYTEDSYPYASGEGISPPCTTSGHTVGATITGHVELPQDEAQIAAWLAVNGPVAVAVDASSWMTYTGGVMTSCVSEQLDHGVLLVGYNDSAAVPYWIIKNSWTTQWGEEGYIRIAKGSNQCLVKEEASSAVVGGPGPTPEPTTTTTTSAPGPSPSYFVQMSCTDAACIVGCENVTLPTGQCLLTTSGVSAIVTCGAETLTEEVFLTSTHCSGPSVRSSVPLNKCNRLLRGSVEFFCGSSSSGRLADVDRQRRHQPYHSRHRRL
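Purified cruzain at 1.5 nM, pre-incubated 15 min with compound at room temperature in 100 mM sodium acetate pH 5.5, 5 mM DTT, 0.00005% Triton X-100. Reaction started with 2 uM Z-FR-AMC; AMC fluorescence increase over 60 s gives rate.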
Cruzain Triton – qHTS Assay for Promiscuous and Specific Inhibitors of Cruzain (with detergent); Cruzipain (Trypanosoma cruzi), P25779; purified cruzain, Z-FR-AMC fluorescence, 0.01% Triton; Potency, µM, usual class: inhibitors; actives 0.43% (n = 200,000); also: nearly all actives have a fitted effect of over 40% in size
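Sodium acetate buffer (100 mM, pH 5.5) containing 5 mM DTT and 0.01% Triton X-100 hosted 1.5 nM cruzain and test compound for 15 min at room temperature. Cleavage of 2 uM Z-FR-AMC was then tracked by fluorescence.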
Of the large screens only hits and unclear results are named; the others gave an inactive call; ! = not active in a repeat. Calls follow the shape of the dose curve; as a rule, active = well fitted curve in the direction sought with a large enough effect; inconclusive = small, poorly fitted or top-dose-only effect, or another doubt; inactive = no such curve, though single readings can be large; an effect the other way counts as inactive or inconclusive.

CC(=O)Nc1ccc(NC(=O)c2csnn2)cc1	none
O=S(=O)(Nc1nc(-c2sccc2Cl)cs1)c1cc(Cl)ccc1Cl	Cruzain noTriton inconclusive, Cruzain Triton 20µM
CN(C)c1ccc(CNC(=O)CN2CCSc3ccc(S(=O)(=O)N(C)C)cc32)cc1	none
CCCOc1ccc(CNC(=O)CCCn2nc(C)c3sc4ccccc4c3c2=O)cc1	Cruzain noTriton inconclusive
CCN1CCN(C(c2cccc(F)c2)c2c(O)cc(C)n(CCOC)c2=O)CC1 (configuration not stated)	Cruzain noTriton inconclusive
O=C(Nc1ccc(Cl)cc1)Nc1ccc2c(c1)N1CCN=C1S2	Cruzain noTriton 32µM, Cruzain Triton inconclusive
COc1cc2c(cc1O)-c1ccccc1CN(C)C2	none
CC(C)C(=O)Nc1nnc(SCC(=O)N2c3ccccc3CC2C)s1 (configuration not stated)	Cruzain noTriton 32µM, Cruzain Triton 10µM
CC1CCC(NC(=O)Cn2ncc3c4ccccc4n(Cc4ccc(Cl)cc4)c3c2=O)CC1 (configuration not stated)	none
O=C(Nc1ccc(Oc2ccccc2)cc1)c1ccc(F)c(S(=O)(=O)N2CCN(c3cccc(Cl)c3)CC2)c1	Cruzain noTriton 4µM
CCOC(=O)c1cc(-c2ccccc2)n(-c2cccc(C(=O)Nc3cccc(SC)c3)c2)c1C	Cruzain noTriton 10µM
NC(=S)N=Nc1c(O)[nH]c2ccc(F)cc12	Cruzain noTriton 5µM, Cruzain Triton 14µM
CC(C)(C)c1ccc(C(=O)Nc2nonc2-c2nc3ccccc3[nH]2)cc1	Cruzain noTriton 3.2µM
COC(=O)c1c(-c2ccccc2)csc1NC(=O)CSc1ncnc2sc(C)c(C)c12	Cruzain noTriton 6.31µM
CCN1C(c2ccccc2)=C(c2ccccc2)S/C1=C/C=C1\SC(=S)N(C)C1=O	Cruzain noTriton 10µM
CCCCc1cc(=O)oc2c(CN3CCCC3)c(O)ccc12	Cruzain noTriton inconclusive, Cruzain Triton 25µM
Cc1ccc(-c2nnc(SCC(=O)Nc3ccc4c(c3)oc3ccccc34)n2C)c(Cl)c1	Cruzain noTriton inconclusive
CCOC(=O)c1c(C)c(-c2ccccc2)n(CC(=O)Nc2ccc(OCC)cc2)c1C	none
O=C(Nc1cccc(C(=O)N2CCN(c3cccc(Cl)c3)CC2)c1)c1nsc2ccccc12	Cruzain noTriton inconclusive
CCN(Cc1ccccc1)Cc1c(O)ccc2oc(C)c(C(=O)Nc3ccccc3C)c12	none
O=C(Nc1cccc(Cl)c1)c1c(O)c2c(n(Cc3ccco3)c1=O)CCCC2	Cruzain noTriton 7.9µM
Nc1ccncc1	Cruzain noTriton 3.5µM!, Cruzain Triton 3.2µM!
CN(C)c1ccc(NC(=O)c2ccc([N+](=O)[O-])cc2Cl)cc1	Cruzain noTriton inconclusive
COc1ccc(CCNC(=O)c2ccc3c(c2)N(Cc2ccc(C)cc2)CCS3)cc1OC	none
Cc1ccn2cc(CCNS(=O)(=O)c3ccc4c(c3)OCCO4)nc2c1	none
CCOc1ccc(NC(=O)Cn2cc(C(=O)c3ccc(CC)cc3)c(=O)c3ccc(C)nc32)cc1	none
CCCn1c2c(c(O)c(C(=O)NCc3ccccc3)c1=O)CCCC2	none
O=C(Nc1ccc2c(c1)OCO2)C1CCN(S(=O)(=O)c2cccs2)CC1	Cruzain noTriton inconclusive
COc1cc(NC(=S)NCCC(c2ccccc2)c2ccccc2)cc(OC)c1	Cruzain noTriton 32µM
COc1ccc2c(c1)O[C@H](c1ccc3c(c1)OCO3)[C@@H](OC(=O)Nc1ccc(OC(F)F)cc1)C2=O	none
NCCOB(c1ccccc1)c1ccccc1	Cruzain noTriton inconclusive
Cc1cc(N=Cc2c(O)n(-c3cccc(Cl)c3)c(=O)c3ccccc23)no1	none
Cc1ccccc1-c1ccc(C(=O)NCc2ccccc2)o1	none
COc1cccc(N2C(=O)N(CC(=O)NCc3cccc(OC)c3OC)c3ccccc3S2(=O)=O)c1	none
O=C1N/C(=C/c2cccn2-c2ccc(F)cc2)C(=O)N1Cc1ccccc1F	Cruzain noTriton inconclusive
CN1CCN(S(=O)(=O)c2cccc(C(=O)Nc3nc(-c4ccccc4)cs3)c2)CC1	none
CCn1c(CSc2nnc(C)n2-c2ccccc2)nc2cc(S(=O)(=O)N(C)C)ccc21	none
COc1cccc(N2CC(NC(=O)C3CC3)CC2=O)c1 (configuration not stated)	none
Cc1ccc(C)c2sc(NC(=O)c3ccc(N4CCCCC4)c([N+](=O)[O-])c3)nc12	Cruzain noTriton 7.9µM
CCc1cc2ccc(OC)cc2nc1SCC(=O)Nc1cc(C)on1	Cruzain noTriton 10µM
CC(=O)c1ccc(NC(=O)Cn2c(=O)oc3cc(S(=O)(=O)N4CCCCC4)ccc32)cc1	none
O=C(Cn1c(=O)n(CCc2c[nH]c3ccccc23)c(=O)c2cccnc21)Nc1ccccc1F	Cruzain noTriton inconclusive
CCOC(=O)c1nn(-c2cccc(Cl)c2)c2nc(Nc3ccccc3)cc(=O)n12	Cruzain noTriton inconclusive
CCOC(=O)c1cc(-c2ccc(OC)cc2)nn1Cc1ccccc1	none
Cc1cccc(C(=O)Nc2ccc(-c3nc4cc(C(C)C)ccc4o3)cc2)c1	none
NS(=O)(=O)c1ccc(CCNc2nc3c(-c4cccc(F)c4)nnn3c3ccccc23)cc1	Cruzain noTriton 20µM
O=C(CN1C(=O)CCSc2ccccc21)Nc1ccccc1F	none
Cc1cc(C)nc(SCc2cc(=O)c(OC(=O)c3ccc(Br)o3)co2)n1	Cruzain Triton inconclusive
Cc1cccc(OC(=O)c2cc(-c3ccc4c(c3)OCCO4)on2)c1C	none
O=C(Nc1ccc(N2CCCC2)cc1)c1ccc2ccccc2c1	Cruzain noTriton 16µM
COc1cc(C2C(C#N)=C(N)Oc3c2ccc2ccccc32)ccc1OCC(=O)Nc1ccc(C)cc1 (configuration not stated)	Cruzain noTriton 10µM
COc1cc(/C=N/NC(N)=O)cc(Br)c1OCc1ccccc1C	Cruzain noTriton 20µM
COc1cc(NS(=O)(=O)c2ccc(C)cc2C)cc(OC)c1OC	none
CCOc1ccc(OCc2ccc(C(=O)O)o2)cc1	none
CC(C)Oc1ccccc1C1C=C(C(=O)O)Nc2ncnn21 (configuration not stated)	none
CCOc1ccc(S(=O)(=O)Nc2ccc3c(c2)c2c(n3S(=O)(=O)c3ccc(OCC)cc3)CCCC2=O)cc1	Cruzain noTriton 7.9µM
CCc1ccc(S(=O)(=O)NCCc2cn3ccccc3n2)s1	none
CCOc1ccc(S(=O)(=O)N2CCc3ccccc3C2)cc1	none
O=C(Nc1cccc(C(=O)N2CCN(c3ccc(Cl)cc3)CC2)c1)c1nsc2ccccc12	Cruzain noTriton 20µM
Cc1ccccc1-c1cc(C(=O)Nc2sc(C(=O)OC(C)C)c(C)c2C#N)c2ccccc2n1	Cruzain noTriton 10µM
CCc1ccccc1NS(=O)(=O)c1ccc2c(c1)OCC(C(=O)N1CCCC1)O2 (configuration not stated)	none
CC(/C=N/Nc1nnc2c(n1)[nH]c1ccccc12)=C\c1ccco1	Cruzain noTriton 10µM
O=c1cc2nc(-c3cccs3)nc(SCCOc3ccc(Cl)cc3)n2[nH]1	none
CCOC(=O)CSc1nc2ccccc2c(=O)n1Cc1ccco1	none
O=C(Nc1ccc(O)c(-c2nc3ccccc3s2)c1)c1cccs1	Cruzain noTriton inconclusive
Cc1cccc(C(=O)Nc2cccc(OCc3cc(=O)n4cccc(C)c4n3)c2)c1	none
CCOC(=O)c1cc(-c2ccccc2)n(-c2cccc(C(=O)NC(C)(C)C)c2)c1C	none
C=CCc1ccccc1OCCSc1nc(-c2ccc(C(C)(C)C)cc2)nc2cc(=O)[nH]n12	Cruzain noTriton 4µM
CCC1CN(C(=O)N2CCC(C(=O)NCCC3=CCCCC3)CC2)c2cc(C)ccc2O1 (configuration not stated)	none
Cc1cc(/C=C2/NC(=O)N(Cc3ccccc3F)C2=O)c(C)n1C	Cruzain noTriton 25µM
Cc1cc(C)n(-c2nc3ccccc3nc2Nc2cccc(C(=O)NCCc3ccccc3)c2)n1	none
COC(=O)c1ccccc1NC(=O)c1nn(C)c2c1COc1ccccc1-2	none
